Test results: PubChem BioAssay AID1159580 (chemical genetic matrix, 2015)
About 2,000 (36%) of roughly 5,500 compounds were called active. Not shown: some 18% with an inconclusive outcome. Cut-off read from the data, not from the text of the source: active = normalized growth mostly below about 0.91 (no sharp cut-off); inconclusive = no clear call, values can overlap the other calls; inactive = mostly above about 0.92. The list shows a part of the results.

Test: chemical genetic growth profiling, strain panel (AID 1159580);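 note: tested at 20 µM; growth read once vehicle control cultures reached saturation at 30 °C; 1 = growth at the plate median or of vehicle wells; lower values mean less growth of the strain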
Details: growth OD

Measured: normalized growth

C[C@]12CCC(=O)C=C1CCC1C2CC[C@@]2(C)C1CC[C@@H]2O (some centres not stated)
inactive: S. cerevisiae deletion strains, locus YJR075W, strain HOC1, active compounds read low 0.996 | S. cerevisiae deletion strains, locus YKL009W, strain mrt4, active compounds read low 0.957 | S. cerevisiae deletion strains, locus YKL068W, active compounds read low 1.03 | S. cerevisiae deletion strains, locus YKL085W, strain MDH1 (second series), active compounds read low 1.01 | S. cerevisiae deletion strains, locus YKL085W, strain MDH1, active compounds read low 1.01 | S. cerevisiae deletion strains, locus YKL160W, strain elf1, active compounds read low 0.994 | S. cerevisiae deletion strains, locus YKL190W, strain CNB1, active compounds read low 1.03 | S. cerevisiae deletion strains, locus YKR001C, strain vps1, active compounds read low 1.03 | S. cerevisiae deletion strains, locus YKR026C, strain gcn3, active compounds read low 1 | S. cerevisiae deletion strains, locus YKR091W, strain srl3, active compounds read low 0.991 | S. cerevisiae deletion strains, locus YLL001W, strain dnm1, active compounds read low 1 | S. cerevisiae deletion strains, locus YLL026W, active compounds read low 0.992 | S. cerevisiae deletion strains, locus YLL041C, strain sdh2, active compounds read low 0.99 | S. cerevisiae deletion strains, locus YLR027C, strain aat2, active compounds read low 1 | S. cerevisiae deletion strains, locus YLR039C, strain RIC1, active compounds read low 1.17 | S. cerevisiae deletion strains, locus YLR058C, strain SHM2, active compounds read low 1.02 | S. cerevisiae deletion strains, locus YLR102C, strain apc9, active compounds read low 1.03 | S. cerevisiae deletion strains, locus YLR113W, strain HOG1, active compounds read low 0.99 | S. cerevisiae deletion strains, locus YLR221C, strain rsa3, active compounds read low 0.988 | S. cerevisiae deletion strains, locus YLR258W, strain gsy2, active compounds read low 0.993 | S. cerevisiae deletion strains, locus YLR262C, strain YPT6 (second series), active compounds read low 0.98 | S. cerevisiae deletion strains, locus YLR262C, strain YPT6, active compounds read low 1.18 | S. cerevisiae deletion strains, locus YLR268W, strain sec22, active compounds read low 1.01 | S. cerevisiae deletion strains, locus YLR320W, strain mms22, active compounds read low 0.946 | S. cerevisiae deletion strains, locus YLR330W, strain CHS5, active compounds read low 1.02 | S. cerevisiae deletion strains, locus YLR342W, strain FKS1 (second series), active compounds read low 0.983 | S. cerevisiae deletion strains, locus YLR342W, strain FKS1, active compounds read low 0.985 | S. cerevisiae deletion strains, locus YLR357W, strain rsc2, active compounds read low 1.02 | S. cerevisiae deletion strains, locus YLR370C, strain arc18, active compounds read low 0.988 | S. cerevisiae deletion strains, locus YLR371W, strain rom2, active compounds read low 1.02 | S. cerevisiae deletion strains, locus YLR384C, strain iki3, active compounds read low 1 | S. cerevisiae deletion strains, locus YLR418C, strain cdc73, active compounds read low 1.02 | S. cerevisiae deletion strains, locus YML016C, strain PPZ1, active compounds read low 1.02 | S. cerevisiae deletion strains, locus YML032C, strain rad52, active compounds read low 1.02 | S. cerevisiae deletion strains, locus YML120C, strain ndi1, active compounds read low 0.981 | S. cerevisiae deletion strains, locus YML124C, strain tub3, active compounds read low 1.03 | S. cerevisiae deletion strains, locus YMR058W, strain fet3, active compounds read low 0.993 | S. cerevisiae deletion strains, locus YMR078C, strain ctf18, active compounds read low 1.03 | S. cerevisiae deletion strains, locus YMR125W, strain sto1, active compounds read low 0.99 | S. cerevisiae deletion strains, locus YMR129W, active compounds read low 0.993 | S. cerevisiae deletion strains, locus YMR205C, strain PFK2, active compounds read low 0.936 | S. cerevisiae deletion strains, locus YMR223W, strain ubp8, active compounds read low 1.01 | S. cerevisiae deletion strains, locus YMR231W, strain pep5, active compounds read low 0.999 | S. cerevisiae deletion strains, locus YMR263W, strain SAP30, active compounds read low 1.04 | S. cerevisiae deletion strains, locus YMR307W, strain GAS1, active compounds read low 1.23 | S. cerevisiae deletion strains, locus YNL067W, strain RPL9B, active compounds read low 0.993 | S. cerevisiae deletion strains, locus YNL071W, strain lat1, active compounds read low 0.976 | S. cerevisiae deletion strains, locus YNL128W, strain TEP1, active compounds read low 1.02 | S. cerevisiae deletion strains, locus YNL153C, strain GIM3, active compounds read low 1.02 | S. cerevisiae deletion strains, locus YNL183C, strain NPR1, active compounds read low 0.988 | S. cerevisiae deletion strains, locus YNL209W, strain ssb2, active compounds read low 1.01 | S. cerevisiae deletion strains, locus YNL233W, strain BNI4, active compounds read low 1.04 | S. cerevisiae deletion strains, locus YNL248C, strain rpa49, active compounds read low 1 | S. cerevisiae deletion strains, locus YNL250W, strain rad50, active compounds read low 1.05 | S. cerevisiae deletion strains, locus YNL271C, strain bni1, active compounds read low 1.02 | S. cerevisiae deletion strains, locus YNL298W, strain CLA4, active compounds read low 1 | S. cerevisiae deletion strains, locus YNL307C, strain MCK1, active compounds read low 0.989 | S. cerevisiae deletion strains, locus YNL322C, strain KRE1 (second series), active compounds read low 0.993 | S. cerevisiae deletion strains, locus YNL322C, strain KRE1, active compounds read low 1.02 | S. cerevisiae deletion strains, locus YNR049C, strain mso1, active compounds read low 0.982 | S. cerevisiae deletion strains, locus YNR052C, strain pop2, active compounds read low 0.989 | S. cerevisiae deletion strains, locus YOL006C, strain TOP1, active compounds read low 0.971 | S. cerevisiae deletion strains, locus YOL012C, strain htz1 1.89 | S. cerevisiae deletion strains, locus YOL147C, strain pex11, active compounds read low 1.03 | S. cerevisiae deletion strains, locus YOR001W, strain rrp6, active compounds read low 0.995 | S. cerevisiae deletion strains, locus YOR061W, strain CKA2, active compounds read low 1.02 | S. cerevisiae deletion strains, locus YOR069W, strain VPS5, active compounds read low 1.01 | S. cerevisiae deletion strains, locus YOR070C, strain gyp1, active compounds read low 0.988 | S. cerevisiae deletion strains, locus YOR080W, strain dia2, active compounds read low 0.983 | S. cerevisiae deletion strains, locus YOR083W, strain WHI5, active compounds read low 0.983 | S. cerevisiae deletion strains, locus YOR106W, strain vam3, active compounds read low 0.96 | S. cerevisiae deletion strains, locus YOR136W, strain idh2, active compounds read low 1.04 | S. cerevisiae deletion strains, locus YOR144C, strain elg1, active compounds read low 1.03 | S. cerevisiae deletion strains, locus YOR184W, strain ser1, active compounds read low 0.98 | S. cerevisiae deletion strains, locus YOR231W, strain MKK1, active compounds read low 0.99 | S. cerevisiae deletion strains, locus YOR265W, strain rbl2, active compounds read low 0.989 | S. cerevisiae deletion strains, locus YOR270C, strain vph1, active compounds read low 0.936 | S. cerevisiae deletion strains, locus YOR290C, strain snf2, active compounds read low 0.967 | S. cerevisiae deletion strains, locus YOR316C, strain cot1, active compounds read low 1.03 | S. cerevisiae deletion strains, locus YPL051W, strain arl3, active compounds read low 1 | S. cerevisiae deletion strains, locus YPL055C, strain LGE1, active compounds read low 1.07 | S. cerevisiae deletion strains, locus YPL078C, strain atp4, active compounds read low 0.997 | S. cerevisiae deletion strains, locus YPL106C, strain sse1, active compounds read low 1.05 | S. cerevisiae deletion strains, locus YPL240C, strain hsp82, active compounds read low 0.978 | S. cerevisiae deletion strains, locus YPL241C, strain CIN2, active compounds read low 1.03 | S. cerevisiae deletion strains, locus YPL256C, strain CLN2, active compounds read low 1.06 | S. cerevisiae deletion strains, locus YPR119W, strain clb2, active compounds read low 1.02 | S. cerevisiae deletion strains, locus YPR141C, strain kar3, active compounds read low 1.04 | S. cerevisiae deletion strains, locus YPR163C, strain tif3, active compounds read low 1.04 | S. cerevisiae deletion strains, locus YPR167C, strain met16, active compounds read low 1.03 | S. cerevisiae deletion strains, strain wtn01, active compounds read low 0.989 | S. cerevisiae strains, strain wild type, active compounds read low 1.01
